Measured values as given in PubChem BioAssay.
A number with no mark means an inactive call. No rule for the calls is given here.

The compounds below were run against Pantothenate synthetase (Mycobacterium tuberculosis (strain ATCC 25618 / H37Rv)) (UniProt P9WIL5) (assay: Coupled enzyme confirmation of inhibitors against recombinant Mtb PanC (AID 375;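 also: 0% = full reaction with vehicle and 100% = no enzyme background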)). Conditions: coupled enzyme assay; at 10 µM, active compounds read high.
Sequence of Pantothenate synthetase (Mycobacterium tuberculosis (strain ATCC 25618 / H37Rv)) (P9WIL5 whole entry, looked up): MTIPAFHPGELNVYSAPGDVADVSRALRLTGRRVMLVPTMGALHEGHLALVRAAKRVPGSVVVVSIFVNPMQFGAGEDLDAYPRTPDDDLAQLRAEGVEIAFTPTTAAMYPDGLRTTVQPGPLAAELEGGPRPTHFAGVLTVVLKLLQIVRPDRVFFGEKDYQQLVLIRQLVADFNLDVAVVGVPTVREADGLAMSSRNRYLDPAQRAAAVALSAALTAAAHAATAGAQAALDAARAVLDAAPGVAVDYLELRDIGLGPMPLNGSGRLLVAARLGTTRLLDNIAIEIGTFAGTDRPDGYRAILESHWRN

| SMILES | inhibition |
| --- | --- |
| COCCSc1nnc(NC(=O)CSCc2ccccc2)s1 | 0% |
| C[N+]1=C2CCCCCN2C(O)(c2ccccc2)C1 (stereo not given) | 7% |
| Cc1nnc(SCC(=O)Nc2sc3c(c2C#N)CCCC3)[nH]c1=O | 0% |
| Cn1nnnc1SCc1cn2cccnc2n1 | 0% |
| Cc1cc(NC(=O)c2cnn3c(C(F)F)cc(C4CC4)nc23)no1 | 0% |
| O=C(CSc1nnc(Cn2cnc3ccccc32)o1)c1ccccc1 | 0% |
| CCOC(=O)N1CCC(N2CC34C=CC(O3)C(C(=O)O)C4C2=O)CC1 (stereo not given) | 0% |
| O=S(=O)(NC1CCCC1)c1ccccc1Cl | 0% |
| CNC(=O)c1nnn(Cc2ccccc2)c1NC(C)=O | 2% |
| Cc1cc(C)n2nc3nc(N4CCCCC4)nc(-c4ccco4)c3c2n1 | 25% |
| O=c1ccn(Cc2ccccc2Cl)cc1 | 0% |
| CC(C)CCNC(=O)NC(=O)CSc1nnc(-c2ccccc2Br)o1 | 1% |
| O=C(COC(=O)C1CC1)c1c[nH]c2ccccc12 | 1% |
| O=C(C(Cc1ccccc1)n1cccc1)N1CCCCCC1 (stereo not given) | 8% |
| O=C(c1ccc2snnc2c1)N1CCOCC1 | 3% |
| O=c1c2c3c(sc2nc2sc(C4CC4)nn12)CCCC3 | 0% |
| Nc1nc(N)nc(-c2ccccc2)n1 | 0% |
| O=C(NC1CCCCC1)N(Cc1ccccc1)Cc1ccco1 | 1% |
| COc1ccc(S(=O)(=O)N2CCC(C(=O)c3ccc4c(c3)OCCO4)CC2)cc1 | 0% |
| CCOC(=O)C1CCN(C(=O)COc2ccc(Cl)cc2Cl)CC1 | 0% |

| SMILES | inhibition |
| --- | --- |
| COc1ccc(CCN2CC(O)=C(c3nc4ccccc4c(=O)[nH]3)C2=N)cc1OC | 0% |
| N#CC1=C(N)N(c2ccc(Oc3ccccc3)cc2)C(=O)C1 | 2% |
| O=C(COC(=O)C1=COCCO1)Nc1ccccc1Oc1ccccc1 | 1% |
| COC(=O)c1cc(OC)c(OC)cc1NC(=O)CCC1CCCC1 | 0% |
| Cn1c(=O)c2c(ncn2CC(O)CNc2ccc(Cl)cc2)n(C)c1=O (stereo not given) | 0% |
| Cc1cc(C(F)(F)F)nc(SCC(=O)NC2=NC(=O)C(C)S2)n1 (stereo not given) | 2% |
| CNC[C@H](O)c1cccc(O)c1 | 0% |
| Cc1csc(NC(=O)c2ccccc2C(=O)O)n1 | 5% |
| Cc1c(O)c(CN2CCCCC2)cc2c3c(c(=O)oc12)CCC3 | 2% |
| CC(=O)c1cccc(NC(=O)N2CCCC2C(=O)NCc2ccc(C)cc2)c1 (stereo not given) | 4% |
| O=C(NC1CCCCC1)n1c(=O)oc2ccc(Cl)cc21 | 5% |
| CCOC(=O)c1ccccc1NC(=O)N1CCn2c(C)ccc2C1CC (stereo not given) | 2% |
| COC(=O)Nc1nc2ccc(C(=O)c3ccccc3)cc2[nH]1 | 1% |
| O=C(CSCc1n[nH]c(=O)[nH]1)NCCOc1cccc(Oc2ccccc2)c1 | 1% |
| O=C(CN1C(=O)c2cccc3cccc1c23)NCC1CCCO1 (stereo not given) | 5% |
| CC(C)Cn1c(N)c(C(=O)COC(=O)c2ccc3c(c2)OCCO3)c(=O)n(C)c1=O | 0% |
| CCCCC(=O)NCCc1ccc(S(N)(=O)=O)cc1 | 0% |
| CCNc1oc(COc2ccccc2F)nc1C#N | 9% |
| COc1ccccc1-c1nc(C#N)c(N2CCN(c3ccccc3)CC2)o1 | 0% |
| CCC[C@@H]1C[C@@H](C(=O)N[C@H]([C@@H](C)O)[C@H]2O[C@H](SC)[C@H](O)[C@@H](O)C2O)N(C)C1 (stereo not given in full) | 0% |
